Common to all, as to assay: DAPPL (digital affinity profiling via proximity ligation, sequencing); 10 mM Tris-HCl pH 7.5, 50 mM NaCl, 1 mM DTT, 4% glycerol, room temperature, 30 min; GST-TFs on glutathione beads, 16-mer random dsDNA library, 0.1% formaldehyde crosslink after washing; high values mean tight binding
Common to all, as to settings: protein: recombinant; tags: N-terminal GST; dsDNA, one strand shown

One experiment deals with T1, ELK1 (Homo sapiens, UniProt P19419 1-428).
T1 sequence: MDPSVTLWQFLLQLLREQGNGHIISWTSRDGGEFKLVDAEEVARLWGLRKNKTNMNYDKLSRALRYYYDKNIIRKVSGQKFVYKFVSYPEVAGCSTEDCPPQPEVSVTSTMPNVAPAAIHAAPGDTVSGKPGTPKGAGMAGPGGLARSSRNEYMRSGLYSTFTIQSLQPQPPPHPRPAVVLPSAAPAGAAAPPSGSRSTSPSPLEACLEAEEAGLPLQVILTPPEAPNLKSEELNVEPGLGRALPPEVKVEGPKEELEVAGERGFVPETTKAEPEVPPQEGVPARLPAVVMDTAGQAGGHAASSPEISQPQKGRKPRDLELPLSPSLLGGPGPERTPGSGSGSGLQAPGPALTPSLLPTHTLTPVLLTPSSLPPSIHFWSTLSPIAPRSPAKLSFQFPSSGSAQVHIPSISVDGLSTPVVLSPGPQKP
A digest of the protocol: (§1)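 Binding signal is each hexamer's read frequency for a factor divided by its frequency in the tag-only sample. The factors were GST-fused human transcription factors from yeast, captured on glutathione beads, DNA-barcoded and pooled with that sample. Pools were incubated with 200 nmole of a random double-stranded 16-mer DNA library in Tris/NaCl/DTT/glycerol buffer at room temperature for 30 min, then washed, crosslinked with 0.1% formaldehyde, proximity-ligated with BsaI/T4 ligase (1 h, 37 °C), PCR-amplified and sequenced on an Illumina NextSeq500.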

For a further experiment, the target named is T2, GABPA (Homo sapiens, UniProt Q06546 1-454).
T2 sequence: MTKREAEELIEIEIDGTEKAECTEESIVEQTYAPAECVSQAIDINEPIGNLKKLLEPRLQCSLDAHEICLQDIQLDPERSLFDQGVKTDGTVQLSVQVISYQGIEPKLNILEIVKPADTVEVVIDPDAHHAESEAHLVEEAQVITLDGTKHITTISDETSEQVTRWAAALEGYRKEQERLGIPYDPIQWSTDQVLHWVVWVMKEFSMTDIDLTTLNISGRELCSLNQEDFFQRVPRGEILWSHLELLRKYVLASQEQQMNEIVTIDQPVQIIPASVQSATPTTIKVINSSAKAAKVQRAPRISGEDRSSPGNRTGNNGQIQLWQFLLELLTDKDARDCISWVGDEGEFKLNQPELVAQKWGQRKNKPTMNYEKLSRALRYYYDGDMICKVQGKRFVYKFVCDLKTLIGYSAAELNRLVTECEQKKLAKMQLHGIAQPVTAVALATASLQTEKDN
A digest of the protocol: as §1

In another experiment the target is ELF1 (Homo sapiens, UniProt P32519 1-619). A digest of the protocol: as §1
In a further experiment the target is T3, EHF (Homo sapiens, UniProt Q9NZC4 1-300).
T3 sequence: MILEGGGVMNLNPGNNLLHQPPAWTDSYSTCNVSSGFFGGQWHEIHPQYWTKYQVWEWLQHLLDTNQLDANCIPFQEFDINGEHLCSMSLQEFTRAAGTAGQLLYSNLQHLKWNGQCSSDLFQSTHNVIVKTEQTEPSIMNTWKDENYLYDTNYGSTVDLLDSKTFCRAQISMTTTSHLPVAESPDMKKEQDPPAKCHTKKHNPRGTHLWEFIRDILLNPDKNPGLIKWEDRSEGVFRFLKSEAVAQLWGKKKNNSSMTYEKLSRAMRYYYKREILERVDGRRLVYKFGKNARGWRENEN
The method in brief: as §1

For the next experiment, the target named is SPI1 (Homo sapiens, UniProt P17947 1-270). A digest of the protocol: as §1
Another experiment concerns the target SPIB (Homo sapiens, UniProt Q01892 1-262). A digest of the protocol:
as §1

For a further experiment, the target named is T4, FEV (Homo sapiens, UniProt Q99581 1-238).
T4 sequence: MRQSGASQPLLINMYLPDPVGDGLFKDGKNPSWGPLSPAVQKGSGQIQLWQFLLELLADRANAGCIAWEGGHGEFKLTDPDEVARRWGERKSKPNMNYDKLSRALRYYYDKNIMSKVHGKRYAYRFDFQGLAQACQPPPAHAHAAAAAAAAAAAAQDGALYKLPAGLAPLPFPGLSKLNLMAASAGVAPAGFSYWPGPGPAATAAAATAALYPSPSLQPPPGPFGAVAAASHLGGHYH
The method in brief: as §1

In another experiment the target is ETV5 (Homo sapiens, UniProt P41161 1-510). A digest of the protocol: as §1
Another experiment deals with ELF4 (Homo sapiens, UniProt Q99607 1-663). A digest of the protocol:
as §1

In a further experiment the target is T5, ELK4 (Homo sapiens, UniProt P28324-2 1-405).
T5 sequence: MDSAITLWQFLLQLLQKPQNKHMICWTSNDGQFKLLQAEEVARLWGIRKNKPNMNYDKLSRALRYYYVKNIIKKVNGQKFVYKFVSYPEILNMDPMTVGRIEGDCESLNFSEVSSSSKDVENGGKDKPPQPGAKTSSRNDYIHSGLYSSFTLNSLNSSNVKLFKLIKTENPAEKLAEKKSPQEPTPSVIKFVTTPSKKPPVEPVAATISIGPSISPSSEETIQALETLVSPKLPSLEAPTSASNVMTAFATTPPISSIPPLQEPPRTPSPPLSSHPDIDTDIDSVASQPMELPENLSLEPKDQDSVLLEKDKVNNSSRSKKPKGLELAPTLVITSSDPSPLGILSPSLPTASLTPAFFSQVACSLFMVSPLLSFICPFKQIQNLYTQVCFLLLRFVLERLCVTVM
The method in brief: as §1

For the next experiment, the target named is T6, ETV2 (Homo sapiens, UniProt O00321 1-342).
T6 sequence: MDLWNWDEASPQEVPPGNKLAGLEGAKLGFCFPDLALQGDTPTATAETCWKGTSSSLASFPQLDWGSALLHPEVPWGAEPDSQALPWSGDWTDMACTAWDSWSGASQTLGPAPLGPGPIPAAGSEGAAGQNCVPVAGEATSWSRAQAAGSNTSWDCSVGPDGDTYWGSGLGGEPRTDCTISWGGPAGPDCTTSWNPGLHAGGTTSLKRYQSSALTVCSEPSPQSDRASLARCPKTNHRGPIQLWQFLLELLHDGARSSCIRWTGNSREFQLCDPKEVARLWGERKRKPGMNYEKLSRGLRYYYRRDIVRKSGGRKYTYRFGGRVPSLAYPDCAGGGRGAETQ
The method in brief:
as §1

The target in the next experiment is T7, ELF3 (Homo sapiens, UniProt P78545 1-371).
T7 sequence: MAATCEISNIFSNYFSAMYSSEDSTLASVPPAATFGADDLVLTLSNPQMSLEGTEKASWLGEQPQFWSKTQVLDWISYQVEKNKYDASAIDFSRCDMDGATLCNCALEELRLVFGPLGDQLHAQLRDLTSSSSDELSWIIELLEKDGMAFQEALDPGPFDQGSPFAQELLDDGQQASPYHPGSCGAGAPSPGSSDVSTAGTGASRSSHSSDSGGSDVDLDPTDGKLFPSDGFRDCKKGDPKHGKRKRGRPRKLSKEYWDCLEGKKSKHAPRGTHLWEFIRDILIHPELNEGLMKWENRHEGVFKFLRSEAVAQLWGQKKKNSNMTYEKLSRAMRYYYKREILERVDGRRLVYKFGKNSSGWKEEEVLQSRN
The method in brief:
as §1

Another experiment deals with ETV1 (Homo sapiens, UniProt P50549 1-477). A digest of the protocol: as §1
In another experiment the target is T8, ERF (Homo sapiens, UniProt P50548 1-548).
T8 sequence: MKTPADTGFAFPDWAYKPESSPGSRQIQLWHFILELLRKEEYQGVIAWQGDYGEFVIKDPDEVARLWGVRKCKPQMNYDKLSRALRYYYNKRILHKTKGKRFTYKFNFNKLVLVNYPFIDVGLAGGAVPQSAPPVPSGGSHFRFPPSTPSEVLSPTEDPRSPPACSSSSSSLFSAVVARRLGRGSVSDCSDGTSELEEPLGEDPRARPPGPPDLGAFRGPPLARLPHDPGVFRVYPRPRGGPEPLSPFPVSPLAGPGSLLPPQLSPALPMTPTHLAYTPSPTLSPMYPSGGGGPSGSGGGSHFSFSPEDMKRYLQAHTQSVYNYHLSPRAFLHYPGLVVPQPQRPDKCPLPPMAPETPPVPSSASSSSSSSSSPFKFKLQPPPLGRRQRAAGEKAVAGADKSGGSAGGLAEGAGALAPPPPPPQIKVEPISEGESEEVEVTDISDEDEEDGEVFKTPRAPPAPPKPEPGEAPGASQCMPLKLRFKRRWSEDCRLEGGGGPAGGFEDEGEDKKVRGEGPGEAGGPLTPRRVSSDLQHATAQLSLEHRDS
A digest of the protocol:
as §1

The target in another experiment is T9, ETV3L (Homo sapiens, UniProt Q6ZN32 1-361).
T9 sequence: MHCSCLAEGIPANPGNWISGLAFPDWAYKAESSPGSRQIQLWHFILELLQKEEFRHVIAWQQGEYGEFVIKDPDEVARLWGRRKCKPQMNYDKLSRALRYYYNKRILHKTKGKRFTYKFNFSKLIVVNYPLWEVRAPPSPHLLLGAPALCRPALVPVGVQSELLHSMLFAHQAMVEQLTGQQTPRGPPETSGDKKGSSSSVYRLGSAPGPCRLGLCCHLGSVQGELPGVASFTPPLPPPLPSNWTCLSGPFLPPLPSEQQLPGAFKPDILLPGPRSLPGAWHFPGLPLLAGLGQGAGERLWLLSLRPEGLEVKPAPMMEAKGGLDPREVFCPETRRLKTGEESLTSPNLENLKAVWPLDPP
The method in brief:
as §1

Another experiment has as its target T10, ETS2 (Homo sapiens, UniProt P15036 1-469).
T10 sequence: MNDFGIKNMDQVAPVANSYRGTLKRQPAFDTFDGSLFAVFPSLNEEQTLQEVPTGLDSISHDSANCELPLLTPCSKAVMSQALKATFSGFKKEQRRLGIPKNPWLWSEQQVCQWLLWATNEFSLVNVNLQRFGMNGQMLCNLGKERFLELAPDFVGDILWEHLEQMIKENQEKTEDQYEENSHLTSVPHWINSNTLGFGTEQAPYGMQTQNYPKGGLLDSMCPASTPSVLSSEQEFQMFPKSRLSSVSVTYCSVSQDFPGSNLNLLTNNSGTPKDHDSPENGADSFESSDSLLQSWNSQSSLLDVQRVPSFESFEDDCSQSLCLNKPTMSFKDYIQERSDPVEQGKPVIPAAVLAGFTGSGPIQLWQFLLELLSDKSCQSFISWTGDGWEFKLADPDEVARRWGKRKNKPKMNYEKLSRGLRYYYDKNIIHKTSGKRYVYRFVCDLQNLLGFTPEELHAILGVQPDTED
The method in brief: as §1

The target in the next experiment is T11, ETV7 (Homo sapiens, UniProt Q9Y603 1-341).
T11 sequence: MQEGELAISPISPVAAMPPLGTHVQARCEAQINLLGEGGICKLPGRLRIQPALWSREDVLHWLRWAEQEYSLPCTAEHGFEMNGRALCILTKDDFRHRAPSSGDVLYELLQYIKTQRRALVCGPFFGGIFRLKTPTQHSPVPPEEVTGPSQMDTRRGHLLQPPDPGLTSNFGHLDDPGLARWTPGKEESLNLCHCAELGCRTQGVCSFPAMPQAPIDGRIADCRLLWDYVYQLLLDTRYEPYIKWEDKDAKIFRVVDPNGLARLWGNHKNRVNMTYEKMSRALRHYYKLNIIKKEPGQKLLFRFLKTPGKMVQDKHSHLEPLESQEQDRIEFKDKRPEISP
A digest of the protocol: as §1

For another experiment, the target named is T12, ETV3 (Homo sapiens, UniProt P41162-2 1-143).
T12 sequence: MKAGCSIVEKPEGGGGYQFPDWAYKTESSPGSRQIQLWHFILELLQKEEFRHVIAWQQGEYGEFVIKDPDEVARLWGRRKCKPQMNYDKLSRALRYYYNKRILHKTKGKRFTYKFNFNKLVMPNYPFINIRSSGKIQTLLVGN
The method in brief: as §1

The target in the next experiment is ETV6 (Homo sapiens, UniProt P41212 1-452). The method in brief:
as §1

ETV5, sequence (P41161 whole entry): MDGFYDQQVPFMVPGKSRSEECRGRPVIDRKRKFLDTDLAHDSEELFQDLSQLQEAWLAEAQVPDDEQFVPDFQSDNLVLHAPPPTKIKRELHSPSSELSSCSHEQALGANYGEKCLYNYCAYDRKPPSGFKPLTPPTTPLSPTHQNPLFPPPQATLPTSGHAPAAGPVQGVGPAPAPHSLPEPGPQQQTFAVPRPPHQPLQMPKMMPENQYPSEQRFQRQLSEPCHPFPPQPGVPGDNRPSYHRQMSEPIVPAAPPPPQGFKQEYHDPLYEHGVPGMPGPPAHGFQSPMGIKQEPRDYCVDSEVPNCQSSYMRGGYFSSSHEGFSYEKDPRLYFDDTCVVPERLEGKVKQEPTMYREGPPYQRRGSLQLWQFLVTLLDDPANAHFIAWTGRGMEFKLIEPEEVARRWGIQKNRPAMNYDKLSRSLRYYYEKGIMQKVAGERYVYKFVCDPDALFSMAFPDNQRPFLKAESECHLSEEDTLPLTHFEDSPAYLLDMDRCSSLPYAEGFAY
SPIB, sequence (Q01892 whole entry): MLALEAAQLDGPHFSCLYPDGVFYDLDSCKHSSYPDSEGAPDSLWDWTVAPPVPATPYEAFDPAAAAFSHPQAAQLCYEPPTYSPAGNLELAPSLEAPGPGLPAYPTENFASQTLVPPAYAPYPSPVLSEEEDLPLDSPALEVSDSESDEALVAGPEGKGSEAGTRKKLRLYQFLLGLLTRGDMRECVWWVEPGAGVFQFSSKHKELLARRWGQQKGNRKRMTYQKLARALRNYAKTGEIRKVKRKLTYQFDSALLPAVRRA
ELF1, sequence (P32519 whole entry): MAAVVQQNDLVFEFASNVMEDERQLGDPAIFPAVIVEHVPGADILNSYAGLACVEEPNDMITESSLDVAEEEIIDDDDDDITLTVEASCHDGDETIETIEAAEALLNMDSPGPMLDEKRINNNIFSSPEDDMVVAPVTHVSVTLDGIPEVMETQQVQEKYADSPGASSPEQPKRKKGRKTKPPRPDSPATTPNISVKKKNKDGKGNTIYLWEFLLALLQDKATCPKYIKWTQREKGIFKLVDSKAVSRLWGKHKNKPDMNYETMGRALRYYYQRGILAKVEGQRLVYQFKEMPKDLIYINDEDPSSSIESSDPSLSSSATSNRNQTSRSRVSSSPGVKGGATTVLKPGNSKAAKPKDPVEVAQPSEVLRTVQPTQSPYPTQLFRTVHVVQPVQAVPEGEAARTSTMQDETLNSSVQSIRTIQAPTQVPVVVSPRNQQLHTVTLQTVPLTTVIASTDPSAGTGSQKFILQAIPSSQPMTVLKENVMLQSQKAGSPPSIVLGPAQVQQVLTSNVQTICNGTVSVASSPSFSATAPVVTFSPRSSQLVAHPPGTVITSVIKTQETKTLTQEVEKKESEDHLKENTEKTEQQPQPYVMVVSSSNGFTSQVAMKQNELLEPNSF
ETV6, sequence (P41212 whole entry): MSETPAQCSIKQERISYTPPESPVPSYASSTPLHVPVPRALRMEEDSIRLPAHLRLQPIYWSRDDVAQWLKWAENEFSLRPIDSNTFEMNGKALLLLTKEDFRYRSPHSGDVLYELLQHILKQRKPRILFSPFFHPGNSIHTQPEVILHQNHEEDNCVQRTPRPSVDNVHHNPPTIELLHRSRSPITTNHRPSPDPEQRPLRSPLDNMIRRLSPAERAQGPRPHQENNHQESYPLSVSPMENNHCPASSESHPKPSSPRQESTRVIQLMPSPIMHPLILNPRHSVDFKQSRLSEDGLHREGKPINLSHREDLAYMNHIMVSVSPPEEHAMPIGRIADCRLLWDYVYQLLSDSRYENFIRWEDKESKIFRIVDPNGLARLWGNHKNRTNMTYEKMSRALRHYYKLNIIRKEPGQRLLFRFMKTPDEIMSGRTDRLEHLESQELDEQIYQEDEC
ETV1, sequence (P50549 whole entry): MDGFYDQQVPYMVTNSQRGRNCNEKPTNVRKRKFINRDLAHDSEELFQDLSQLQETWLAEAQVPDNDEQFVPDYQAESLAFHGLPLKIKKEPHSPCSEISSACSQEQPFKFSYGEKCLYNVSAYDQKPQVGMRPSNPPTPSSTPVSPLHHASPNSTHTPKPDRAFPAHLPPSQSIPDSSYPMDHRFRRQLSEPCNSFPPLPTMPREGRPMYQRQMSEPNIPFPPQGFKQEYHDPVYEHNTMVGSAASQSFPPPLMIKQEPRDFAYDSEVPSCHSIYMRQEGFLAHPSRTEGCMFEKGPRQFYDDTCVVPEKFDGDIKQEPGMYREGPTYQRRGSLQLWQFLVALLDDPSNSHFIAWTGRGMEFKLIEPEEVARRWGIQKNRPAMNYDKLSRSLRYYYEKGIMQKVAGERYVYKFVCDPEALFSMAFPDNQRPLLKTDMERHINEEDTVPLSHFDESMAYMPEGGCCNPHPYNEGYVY
ELF4, sequence (Q99607 whole entry): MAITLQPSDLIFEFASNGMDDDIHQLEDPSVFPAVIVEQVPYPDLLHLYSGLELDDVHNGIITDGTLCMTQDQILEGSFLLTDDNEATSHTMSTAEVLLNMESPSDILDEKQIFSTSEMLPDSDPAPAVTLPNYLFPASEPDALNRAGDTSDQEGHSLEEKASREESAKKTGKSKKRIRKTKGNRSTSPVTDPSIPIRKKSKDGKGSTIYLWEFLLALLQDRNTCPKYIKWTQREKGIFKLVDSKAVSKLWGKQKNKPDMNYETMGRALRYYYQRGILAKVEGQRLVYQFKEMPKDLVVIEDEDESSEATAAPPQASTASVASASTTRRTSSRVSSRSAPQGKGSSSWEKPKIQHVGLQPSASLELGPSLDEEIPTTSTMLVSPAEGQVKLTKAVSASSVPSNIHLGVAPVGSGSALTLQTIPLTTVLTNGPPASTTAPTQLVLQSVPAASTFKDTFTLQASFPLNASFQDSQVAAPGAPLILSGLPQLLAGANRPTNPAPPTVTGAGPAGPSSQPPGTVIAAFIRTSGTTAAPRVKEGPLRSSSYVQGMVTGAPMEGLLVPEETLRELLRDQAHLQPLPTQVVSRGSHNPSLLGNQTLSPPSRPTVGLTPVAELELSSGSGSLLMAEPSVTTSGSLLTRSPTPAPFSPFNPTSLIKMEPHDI

On to CATTAA, for which the binding signal is 1 fold enrichment (6-mer frequency, TF over GST control) with ELK1; 1.12 fold enrichment (6-mer frequency, TF over GST control) with GABPA; 1.07 fold enrichment (6-mer frequency, TF over GST control) in the experiment with ELF1; 1.01 fold enrichment (6-mer frequency, TF over GST control) in the experiment with EHF; 1.04 fold enrichment (6-mer frequency, TF over GST control) with SPI1; 1.04 fold enrichment (6-mer frequency, TF over GST control) with SPIB. Moreover, the binding signal with FEV was 1.01 fold enrichment (6-mer frequency, TF over GST control); with ETV5, 1.07 fold enrichment (6-mer frequency, TF over GST control); with ELF4 it was 1.07 fold enrichment (6-mer frequency, TF over GST control); with ELK4, 1.02 fold enrichment (6-mer frequency, TF over GST control); in the experiment with ETV2 it was 1.04 fold enrichment (6-mer frequency, TF over GST control); with ELF3, 1.05 fold enrichment (6-mer frequency, TF over GST control). Besides, the binding signal with ETV1 is 1.12 fold enrichment (6-mer frequency, TF over GST control); with ERF it was 1.1 fold enrichment (6-mer frequency, TF over GST control); in the experiment with ETV3L, 1.1 fold enrichment (6-mer frequency, TF over GST control); with ETS2, 1.04 fold enrichment (6-mer frequency, TF over GST control); with ETV7, 1.05 fold enrichment (6-mer frequency, TF over GST control); in the experiment with ETV3, 1.02 fold enrichment (6-mer frequency, TF over GST control). Besides, the binding signal with ETV6 is 1.03 fold enrichment (6-mer frequency, TF over GST control).
Turning to GAGCTT, the binding signal with GABPA is 1.08 fold enrichment (6-mer frequency, TF over GST control); in the experiment with ETV5, 1.04 fold enrichment (6-mer frequency, TF over GST control); with ELF3 it was 1.04 fold enrichment (6-mer frequency, TF over GST control); with ETV3, 1.03 fold enrichment (6-mer frequency, TF over GST control).

For the origin of these results see paper PMC7862700, “An all-to-all approach to the identification of sequence-specific readers for epigenetic DNA modifications on cytosine”.
